# According to PubChem BioAssay AID938 (National Center for Advancing Translational Sciences (NCATS), 2007):
# Values joined by “and” are separate entries in the source; they are usually repeats but may differ in a detail not shown here. Identical values can stand only once. The whole screen tested about 73,000 compounds, of which about 1,800 (2.5%) were called active. Inconclusive results (about 13%) are left out. Calls follow the shape of the dose curve; as a rule, active = well fitted activation curve with a large enough effect; inconclusive = small, poorly fitted or top-dose-only effect; inactive = no such curve, though single readings can be large or run the other way. What follows is part of a selection rich in actives, with near analogues and random picks from the rest. More than one record can exist for a structure, and the calls need not agree.
# Assay: qHTS Assay for Agonists of the Thyroid Stimulating Hormone Receptor: Activators of Intracellular cAMP Concentrations in Parental HEK 293; also: nearly all actives have a fitted effect of over 55% in size; as to activation: % of control where 0% means no effect
# Conditions: parental HEK293 CNG cAMP sensor, membrane potential fluorescence; series mostly up to 57.1 µM; activation: at the top concentration
# Description: NIH Chemical Genomics Center [NCGC]
# NIH Molecular Libraries Screening Centers Network [MLSCN]
# PI Name: Dr. Marvin Gershengorn
# This cell based assay utilized a cyclic nucleotide gated ion channel (CNG) as a biosensor for cAMP induction. HEK 293 cells stably expressing the modified CNG were purchased from BD biosciences (http://www.atto.com/products/actone/features_benefits.shtml) . Stimulation of cAMP production causes the CNG to open and subsequent membrane depolarization to occur. A fluorescent membrane potential dye (BD biosciences) was utilized to detect cAMP stimulation in cells.
# The cells were maintained in DMEM medium (Invitrogen) containing 10 % FBS (Hyclone), 100 units/ml Penicillin, 100 ug/ml Streptomycin (Invitrogen), and 250 ug/ml Geneticin (Invitrogen) and 1 ug/ml Puromycin (Invitrogen) at 37C in 5% CO2. This assay was used as a counterscreen to "qHTS Assay for Agonists of the Thyroid Stimulating Hormone Receptor", to control for compounds signaling through endogenous receptors and other targets of HEK 293 cells.
# NCGC Assay Protocol Summary:
# High Throughput Screening. Freshly passaged cells were dispensed into 1536-well assay plates at 4 ul/well in DMEM containing phenol red (Invitrogen), 10% FCS (Hyclone), and 100 units/ml Penicillin, 100 ug/ml Streptomycin (Invitrogen) and incubated at 37 C with 5% CO2 for 20 to 36 hrs before the robotic screening. The screen was initiated by addition of 4 ul/well membrane potential dye containing 100 uM RO 20-1724 (Sigma Aldrich), followed by 60 min incubation at room temperature to allow for dye equilibration across the cell membrane. 23 nl/well compound or control was then added to the assay plates, which were incubated for additional 30 min before reading a Envision fluorescence plate reader (Perkin Elmer) in bottom-read mode for fluorescence intensity (emission at 590 nm).
# Keywords: cAMP, CNG Ion Channel, quantitative high throughput screening, qHTS, HTS, probe identification, CNG, cAMP, cyclic nucleotide gated ion channel PubChem
# Potency is read from the fitted curve at half-maximal effect.
Compound,activation,Potency
CC(C)(c1ccc(OC[C@@H]2CO2)cc1)c1ccc(OC[C@H]2CO2)cc1,23.3% (inactive),–
c1ccc(C2NCc3ccccc3-n3cccc32)cc1 (stereo not given),–,25.1 µM (active)
C/C(CCc1c[nH]c2ccccc12)=N\O,2.11% (inactive),–
ClC(Cl)(Cl)c1ccccc1,–,inactive
Fc1ccc(C(OCCN2CCN(C/C=C\c3ccccc3)CC2)c2ccc(F)cc2)cc1,-30.9% (inactive),–
NCCc1c[nH]c2ccc(O)cc12,–,inactive and 31.6 µM (active)
COc1ccc(C2NCc3ccc4c(c3-n3cccc32)OCO4)cc1OC (stereo not given),19.3% (inactive),–
CC(C)(c1ccccc1)c1ccc(O)cc1,14.7% (inactive),–
N#CCCCl,–,inactive
CC(C)CC(C)Nc1ccc(Nc2ccccc2)cc1 (stereo not given),-10.5% (inactive),–
CC(C)(C)C(O)(CCc1ccc(Cl)cc1)Cn1cncn1 (stereo not given),1.41% (inactive),–
O=C1C2(Cl)C3(Cl)C4(Cl)C(Cl)(Cl)C5(Cl)C3(Cl)C1(Cl)C5(Cl)C24Cl (stereo not given),–,inactive
CCCCC#N,8.65% (inactive),–
C[C@@]1([C@@H](NP(=O)(c2ccccc2)c2ccccc2)c2ccccc2)C[C@H]1CCO,–,15.8 µM (active)
O=[N+]([O-])c1ccc(Cl)c(Cl)c1,11.3% (inactive),–
